Measured values: paper PMC11006913
Changes are numbered by the printed parent chain.

Legend:
Assay in all cases: PBM; 200 nM protein, PBS
Conditions in all cases: dsDNA, one strand shown
SIX6 [1] = molecular target: T1, SIX6 (Homo sapiens, UniProt O95475 114-200, L167I)
T1 sequence: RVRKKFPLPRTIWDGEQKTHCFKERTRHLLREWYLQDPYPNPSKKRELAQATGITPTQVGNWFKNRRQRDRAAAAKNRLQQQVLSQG

SIX6 [2] = molecular target: T2, SIX6 (Homo sapiens, UniProt O95475 114-200, L143V)
T2 sequence: T1 sequence with L30V, I54L

SIX6 [3] = molecular target: T3, SIX6 (Homo sapiens, UniProt O95475 114-200, H141N)
T3 sequence: T1 sequence with H28N, I54L

SIX6 [4] = molecular target: T4, SIX6 (Homo sapiens, UniProt O95475 114-200, T165P)
T4 sequence: T1 sequence with T52P, I54L

SIX6 [5] = molecular target: T5, SIX6 (Homo sapiens, UniProt O95475 114-200, L167M)
T5 sequence: T1 sequence with I54M

SIX6 [6] = molecular target: T6, SIX6 (Homo sapiens, UniProt O95475 114-200, L143M)
T6 sequence: T1 sequence with L30M, I54L

SIX6 [7] = molecular target: T7, SIX6 (Homo sapiens, UniProt O95475 114-200, L143I)
T7 sequence: T1 sequence with L30I, I54L

SIX6 [8] = molecular target: T8, SIX6 (Homo sapiens, UniProt O95475 114-200, T165G)
T8 sequence: T1 sequence with T52G, I54L

SIX6 [9] = molecular target: T9, SIX6 (Homo sapiens, UniProt O95475 114-200, T139Q)
T9 sequence: T1 sequence with T26Q, I54L

SIX6 [10] = molecular target: T10, SIX6 (Homo sapiens, UniProt O95475 114-200, T165A)
T10 sequence: T1 sequence with T52A, I54L

SIX6 [11] = molecular target: T11, SIX6 (Homo sapiens, UniProt O95475 114-200, L167V)
T11 sequence: T1 sequence with I54V

SIX6 [12] = molecular target: T12, SIX6 (Homo sapiens, UniProt O95475 114-200)
T12 sequence: T1 sequence with I54L

SIX6 [13] = molecular target: T13, SIX6 (Homo sapiens, UniProt O95475 114-200, T165I)
T13 sequence: T1 sequence with T52I, I54L

Sequence	binding signal (SIX6 [1])	binding signal (SIX6 [2])	binding signal (SIX6 [3])	binding signal (SIX6 [4])	binding signal (SIX6 [5])	binding signal (SIX6 [6])	binding signal (SIX6 [7])	binding signal (SIX6 [8])	binding signal (SIX6 [9])	binding signal (SIX6 [10])	binding signal (SIX6 [11])	binding signal (SIX6 [12])	binding signal (SIX6 [13])
GTATATCA	11.2 upbm affinity estimate (log intensity, higher = more binding, comparable within an allelic series)	10.5 upbm affinity estimate (log intensity, higher = more binding, comparable within an allelic series)	11.3 upbm affinity estimate (log intensity, higher = more binding, comparable within an allelic series)	9.99 upbm affinity estimate (log intensity, higher = more binding, comparable within an allelic series)	10.9 upbm affinity estimate (log intensity, higher = more binding, comparable within an allelic series)	11.1 upbm affinity estimate (log intensity, higher = more binding, comparable within an allelic series)	10.5 upbm affinity estimate (log intensity, higher = more binding, comparable within an allelic series)	11.2 upbm affinity estimate (log intensity, higher = more binding, comparable within an allelic series)	11.2 upbm affinity estimate (log intensity, higher = more binding, comparable within an allelic series)	11.2 upbm affinity estimate (log intensity, higher = more binding, comparable within an allelic series)	11 upbm affinity estimate (log intensity, higher = more binding, comparable within an allelic series)	11.1 upbm affinity estimate (log intensity, higher = more binding, comparable within an allelic series)	11.2 upbm affinity estimate (log intensity, higher = more binding, comparable within an allelic series)
ATCGTGTC	10.1 upbm affinity estimate (log intensity, higher = more binding, comparable within an allelic series)	9.87 upbm affinity estimate (log intensity, higher = more binding, comparable within an allelic series)	10.2 upbm affinity estimate (log intensity, higher = more binding, comparable within an allelic series)	9.63 upbm affinity estimate (log intensity, higher = more binding, comparable within an allelic series)	9.93 upbm affinity estimate (log intensity, higher = more binding, comparable within an allelic series)	–	9.97 upbm affinity estimate (log intensity, higher = more binding, comparable within an allelic series)	10.3 upbm affinity estimate (log intensity, higher = more binding, comparable within an allelic series)	–	10.3 upbm affinity estimate (log intensity, higher = more binding, comparable within an allelic series)	–	10.3 upbm affinity estimate (log intensity, higher = more binding, comparable within an allelic series)	–
CAGCTGGC	8.7 upbm affinity estimate (log intensity, higher = more binding, comparable within an allelic series)	8.78 upbm affinity estimate (log intensity, higher = more binding, comparable within an allelic series)	8.72 upbm affinity estimate (log intensity, higher = more binding, comparable within an allelic series)	8.91 upbm affinity estimate (log intensity, higher = more binding, comparable within an allelic series)	8.72 upbm affinity estimate (log intensity, higher = more binding, comparable within an allelic series)	8.61 upbm affinity estimate (log intensity, higher = more binding, comparable within an allelic series)	8.88 upbm affinity estimate (log intensity, higher = more binding, comparable within an allelic series)	8.8 upbm affinity estimate (log intensity, higher = more binding, comparable within an allelic series)	8.91 upbm affinity estimate (log intensity, higher = more binding, comparable within an allelic series)	8.79 upbm affinity estimate (log intensity, higher = more binding, comparable within an allelic series)	8.84 upbm affinity estimate (log intensity, higher = more binding, comparable within an allelic series)	8.73 upbm affinity estimate (log intensity, higher = more binding, comparable within an allelic series)	8.69 upbm affinity estimate (log intensity, higher = more binding, comparable within an allelic series)
GAAAGCGC	8.91 upbm affinity estimate (log intensity, higher = more binding, comparable within an allelic series)	8.99 upbm affinity estimate (log intensity, higher = more binding, comparable within an allelic series)	8.85 upbm affinity estimate (log intensity, higher = more binding, comparable within an allelic series)	9.04 upbm affinity estimate (log intensity, higher = more binding, comparable within an allelic series)	8.97 upbm affinity estimate (log intensity, higher = more binding, comparable within an allelic series)	8.96 upbm affinity estimate (log intensity, higher = more binding, comparable within an allelic series)	8.97 upbm affinity estimate (log intensity, higher = more binding, comparable within an allelic series)	9 upbm affinity estimate (log intensity, higher = more binding, comparable within an allelic series)	9 upbm affinity estimate (log intensity, higher = more binding, comparable within an allelic series)	9.02 upbm affinity estimate (log intensity, higher = more binding, comparable within an allelic series)	8.93 upbm affinity estimate (log intensity, higher = more binding, comparable within an allelic series)	8.96 upbm affinity estimate (log intensity, higher = more binding, comparable within an allelic series)	8.97 upbm affinity estimate (log intensity, higher = more binding, comparable within an allelic series)
TAGTATCA	11.3 upbm affinity estimate (log intensity, higher = more binding, comparable within an allelic series)	10.6 upbm affinity estimate (log intensity, higher = more binding, comparable within an allelic series)	11.1 upbm affinity estimate (log intensity, higher = more binding, comparable within an allelic series)	10 upbm affinity estimate (log intensity, higher = more binding, comparable within an allelic series)	10.8 upbm affinity estimate (log intensity, higher = more binding, comparable within an allelic series)	11 upbm affinity estimate (log intensity, higher = more binding, comparable within an allelic series)	10.4 upbm affinity estimate (log intensity, higher = more binding, comparable within an allelic series)	11.3 upbm affinity estimate (log intensity, higher = more binding, comparable within an allelic series)	11.3 upbm affinity estimate (log intensity, higher = more binding, comparable within an allelic series)	11.2 upbm affinity estimate (log intensity, higher = more binding, comparable within an allelic series)	11.1 upbm affinity estimate (log intensity, higher = more binding, comparable within an allelic series)	11 upbm affinity estimate (log intensity, higher = more binding, comparable within an allelic series)	11 upbm affinity estimate (log intensity, higher = more binding, comparable within an allelic series)
GATACCGA	10.5 upbm affinity estimate (log intensity, higher = more binding, comparable within an allelic series)	9.92 upbm affinity estimate (log intensity, higher = more binding, comparable within an allelic series)	10.4 upbm affinity estimate (log intensity, higher = more binding, comparable within an allelic series)	9.38 upbm affinity estimate (log intensity, higher = more binding, comparable within an allelic series)	10.1 upbm affinity estimate (log intensity, higher = more binding, comparable within an allelic series)	–	9.98 upbm affinity estimate (log intensity, higher = more binding, comparable within an allelic series)	10.6 upbm affinity estimate (log intensity, higher = more binding, comparable within an allelic series)	10.6 upbm affinity estimate (log intensity, higher = more binding, comparable within an allelic series)	10.5 upbm affinity estimate (log intensity, higher = more binding, comparable within an allelic series)	–	10.5 upbm affinity estimate (log intensity, higher = more binding, comparable within an allelic series)	–
CGGGGACC	8.99 upbm affinity estimate (log intensity, higher = more binding, comparable within an allelic series)	8.83 upbm affinity estimate (log intensity, higher = more binding, comparable within an allelic series)	8.99 upbm affinity estimate (log intensity, higher = more binding, comparable within an allelic series)	8.96 upbm affinity estimate (log intensity, higher = more binding, comparable within an allelic series)	8.97 upbm affinity estimate (log intensity, higher = more binding, comparable within an allelic series)	8.88 upbm affinity estimate (log intensity, higher = more binding, comparable within an allelic series)	8.86 upbm affinity estimate (log intensity, higher = more binding, comparable within an allelic series)	8.9 upbm affinity estimate (log intensity, higher = more binding, comparable within an allelic series)	8.95 upbm affinity estimate (log intensity, higher = more binding, comparable within an allelic series)	8.92 upbm affinity estimate (log intensity, higher = more binding, comparable within an allelic series)	8.99 upbm affinity estimate (log intensity, higher = more binding, comparable within an allelic series)	8.89 upbm affinity estimate (log intensity, higher = more binding, comparable within an allelic series)	8.91 upbm affinity estimate (log intensity, higher = more binding, comparable within an allelic series)
ATATCCCC	10.9 upbm affinity estimate (log intensity, higher = more binding, comparable within an allelic series)	10.3 upbm affinity estimate (log intensity, higher = more binding, comparable within an allelic series)	10.9 upbm affinity estimate (log intensity, higher = more binding, comparable within an allelic series)	9.7 upbm affinity estimate (log intensity, higher = more binding, comparable within an allelic series)	10.9 upbm affinity estimate (log intensity, higher = more binding, comparable within an allelic series)	10.9 upbm affinity estimate (log intensity, higher = more binding, comparable within an allelic series)	10.3 upbm affinity estimate (log intensity, higher = more binding, comparable within an allelic series)	10.9 upbm affinity estimate (log intensity, higher = more binding, comparable within an allelic series)	10.9 upbm affinity estimate (log intensity, higher = more binding, comparable within an allelic series)	10.8 upbm affinity estimate (log intensity, higher = more binding, comparable within an allelic series)	10.7 upbm affinity estimate (log intensity, higher = more binding, comparable within an allelic series)	10.9 upbm affinity estimate (log intensity, higher = more binding, comparable within an allelic series)	10.9 upbm affinity estimate (log intensity, higher = more binding, comparable within an allelic series)
GTGATACA	11.4 upbm affinity estimate (log intensity, higher = more binding, comparable within an allelic series)	10.4 upbm affinity estimate (log intensity, higher = more binding, comparable within an allelic series)	11.4 upbm affinity estimate (log intensity, higher = more binding, comparable within an allelic series)	9.76 upbm affinity estimate (log intensity, higher = more binding, comparable within an allelic series)	10.8 upbm affinity estimate (log intensity, higher = more binding, comparable within an allelic series)	11.2 upbm affinity estimate (log intensity, higher = more binding, comparable within an allelic series)	10.4 upbm affinity estimate (log intensity, higher = more binding, comparable within an allelic series)	11.3 upbm affinity estimate (log intensity, higher = more binding, comparable within an allelic series)	11.3 upbm affinity estimate (log intensity, higher = more binding, comparable within an allelic series)	11.3 upbm affinity estimate (log intensity, higher = more binding, comparable within an allelic series)	11.1 upbm affinity estimate (log intensity, higher = more binding, comparable within an allelic series)	11 upbm affinity estimate (log intensity, higher = more binding, comparable within an allelic series)	11.2 upbm affinity estimate (log intensity, higher = more binding, comparable within an allelic series)
CGGCCCAA	9.05 upbm affinity estimate (log intensity, higher = more binding, comparable within an allelic series)	8.91 upbm affinity estimate (log intensity, higher = more binding, comparable within an allelic series)	9.04 upbm affinity estimate (log intensity, higher = more binding, comparable within an allelic series)	8.99 upbm affinity estimate (log intensity, higher = more binding, comparable within an allelic series)	9.02 upbm affinity estimate (log intensity, higher = more binding, comparable within an allelic series)	8.96 upbm affinity estimate (log intensity, higher = more binding, comparable within an allelic series)	8.94 upbm affinity estimate (log intensity, higher = more binding, comparable within an allelic series)	9.03 upbm affinity estimate (log intensity, higher = more binding, comparable within an allelic series)	9.14 upbm affinity estimate (log intensity, higher = more binding, comparable within an allelic series)	8.99 upbm affinity estimate (log intensity, higher = more binding, comparable within an allelic series)	8.99 upbm affinity estimate (log intensity, higher = more binding, comparable within an allelic series)	8.99 upbm affinity estimate (log intensity, higher = more binding, comparable within an allelic series)	9.03 upbm affinity estimate (log intensity, higher = more binding, comparable within an allelic series)
TGATATCA	11.6 upbm affinity estimate (log intensity, higher = more binding, comparable within an allelic series)	10.5 upbm affinity estimate (log intensity, higher = more binding, comparable within an allelic series)	11.6 upbm affinity estimate (log intensity, higher = more binding, comparable within an allelic series)	9.86 upbm affinity estimate (log intensity, higher = more binding, comparable within an allelic series)	11 upbm affinity estimate (log intensity, higher = more binding, comparable within an allelic series)	11.4 upbm affinity estimate (log intensity, higher = more binding, comparable within an allelic series)	10.5 upbm affinity estimate (log intensity, higher = more binding, comparable within an allelic series)	11.6 upbm affinity estimate (log intensity, higher = more binding, comparable within an allelic series)	11.6 upbm affinity estimate (log intensity, higher = more binding, comparable within an allelic series)	11.6 upbm affinity estimate (log intensity, higher = more binding, comparable within an allelic series)	11.6 upbm affinity estimate (log intensity, higher = more binding, comparable within an allelic series)	11.3 upbm affinity estimate (log intensity, higher = more binding, comparable within an allelic series)	11.4 upbm affinity estimate (log intensity, higher = more binding, comparable within an allelic series)
